Screening data (PubChem)
Shown are actives, neighbours in structure and some others; about 3.5% of the full set was active somewhere.
BoNT-F LC inh = BoNT F light chain protease inhibition; Multiplex microsphere protease cleavage assay, flow cytometry; inhibition, % at 10 µM; 0.22% of 360,000 active; in the data active = inhibition above about 35%, passing the limit was not always enough; inconclusive = no clear call, values can overlap the other calls; also: plate controls were buffer without enzyme for full effect and enzyme alone for no effect
Bead autofluor = compound fluorescence in toxin protease inhibitor counterscreen | compound autofluorescence counterscreen, microsphere flow cytometry; hits give high values | fluorescence intensity (concentration not given with the values) | 3.1% of 360,000 active | AID 624483; in the data active = fluorescence intensity above about 16000; inconclusive = no clear call, values can overlap the other calls
BoNT A protease = blocks Botulinum neurotoxin A light chain protease; multiplex microsphere protease substrate cleavage, flow cytometry; inhibition, % at 10 µM; 0.17% of 360,000 active; also: plate controls were buffer without enzyme for full effect and enzyme alone for no effect
Anthrax LF prot = anthrax lethal factor protease inhibition; multiplex microsphere protease cleavage assay, LF; inhibition, % at 10 µM; 0.12% of 360,000 active; AID 588501; also: plate controls were buffer without enzyme for full effect and enzyme alone for no effect
Target sequence (P15917 whole entry, looked up): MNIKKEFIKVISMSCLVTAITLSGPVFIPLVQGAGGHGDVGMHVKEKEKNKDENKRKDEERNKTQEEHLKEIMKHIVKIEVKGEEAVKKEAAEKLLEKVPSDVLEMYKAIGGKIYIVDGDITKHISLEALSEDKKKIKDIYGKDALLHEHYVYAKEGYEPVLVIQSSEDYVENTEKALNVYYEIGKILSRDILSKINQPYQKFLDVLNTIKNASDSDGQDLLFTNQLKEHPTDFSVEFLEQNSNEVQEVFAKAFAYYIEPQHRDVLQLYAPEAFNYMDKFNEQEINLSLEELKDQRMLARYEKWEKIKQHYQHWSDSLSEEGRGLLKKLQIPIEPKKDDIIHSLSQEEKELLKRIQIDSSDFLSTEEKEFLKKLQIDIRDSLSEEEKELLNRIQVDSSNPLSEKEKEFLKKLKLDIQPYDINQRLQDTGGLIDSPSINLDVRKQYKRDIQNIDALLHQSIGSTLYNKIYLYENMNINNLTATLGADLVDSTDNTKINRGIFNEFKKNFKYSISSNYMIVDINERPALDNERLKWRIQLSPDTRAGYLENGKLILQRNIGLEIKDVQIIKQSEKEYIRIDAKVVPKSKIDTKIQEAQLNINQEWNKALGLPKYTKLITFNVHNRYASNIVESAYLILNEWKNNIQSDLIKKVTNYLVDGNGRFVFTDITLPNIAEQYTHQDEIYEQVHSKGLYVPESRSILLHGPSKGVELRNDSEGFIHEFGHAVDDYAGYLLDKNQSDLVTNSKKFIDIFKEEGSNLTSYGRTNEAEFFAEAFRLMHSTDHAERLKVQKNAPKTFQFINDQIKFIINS
An asterisk follows results filed as active; ? = inconclusive. Rule as the data show it, unless noted: active = inhibition above about 30%; inconclusive = no clear call, values can overlap the other calls; inactive = below that.

SMILES	BoNT-F LC inh	Bead autofluor	BoNT A protease	Anthrax LF prot
Cc1cccc(Cn2c(NCCO)nc3c2c(=O)n(C)c(=O)n3C)c1	-3.5	6820	1.1	-2.0
COc1cc2c(cc1OC)CN(CC(=O)Nc1ccc3c(c1)OC(F)(F)O3)CC2	-8.2	24021*	?	-1.7
N#CC(c1ccc(Cl)cc1)c1ccc2c(C(F)(F)F)cc(C(F)(F)F)nc2n1 (centres undefined)	-0.5	2814	0.7	-1.5
COC(=O)c1ccc(NC(=S)N2CCN(Cc3ccccc3)CC2)cc1	-0.8	6365	-0.3	-1.9
Cn1c(-c2ccc(F)cc2)cnc1NCc1ccccc1	-5.9	17208*	-3.4	-4.4
O=C(Nc1cc(C(=O)N2CCCC2)ccc1N1CCCC1)C1CC1	-2.9	22662*	?	-1.4
COc1ccccc1-n1c(C)nnc1SCC(N)=O	1.3	22827*	0.7	2.7
Cc1occc1C(=O)NNC(=O)c1ccccc1[N+](=O)[O-]	-10.2	4551	-2.7	2.2
CNC(=O)c1sc(-c2cccnc2)nc1C	-19.8	?	-0.9	-2.0
Cc1ccc(Cc2nnc3n(-c4ccccc4)nc(C(=O)c4ccccc4)n3c2=O)cc1	-5.4	21560*	-2.7	-1.2
COc1ccc(C(N)=O)cc1N	4.9	20559*	3.6	-3.2
CCC/C=C/c1ccc(CN2C(C)C(=O)N(Cc3cn(CCC4OCCCO4)nn3)CCS2(=O)=O)cc1 (centres undefined)	-2.1	3001	0.2	-3.0
O=C(c1csc2ccccc12)N1CCN(c2ccccn2)CC1	0.8	2383	1.3	-1.6
COC(=O)Cc1c(C)c2ccc(OCc3nn[nH]n3)c(C)c2oc1=O	3.1	21317*	4.0	-6.1
CCOC(=O)C1=C(C)OC(N)=C(C#N)C1c1ccc(OC)c(C)c1OC (centres undefined)	-2.5	20362*	?	0.8
COc1ccc(N2CCN(c3oc(-c4ccco4)nc3C#N)CC2)cc1	6.4	20889*	?	-5.7
COc1ccc(OC)c(-n2c(-c3cccc(C)c3)n[nH]c2=S)c1	-3.4	2194	0.1	0.1
O=C(c1ccco1)N1CC2(CC(c3ccc(Cl)cc3)=NO2)CN1Cc1ccc(Br)cc1 (centres undefined)	-2.4	3729	-0.1	-1.9
CCOC(=O)CSc1nnc2n1C(C)(C)Cc1ccccc1-2	1.6	16513*	0.7	-2.4
COc1ccc(S(=O)(=O)N2CCCCCC2)cc1NC(=O)Cc1n[nH]c(=O)c2ccccc12	-6.3	6970	-1.7	4.6
COC(=O)c1cc(OC)c(OC)cc1NC(=O)Cn1nnc(-c2ccccc2Cl)n1	-4.8	24177*	-1.6	-2.4
COc1ccc2c(c1)/C(=C/c1cnc[nH]1)C(=O)N2	1.5	6058	0.2	-12.2
Cc1ccc(S(=O)(=O)N2CCN(C(=O)CC(C)n3nc(C)c(Cl)c3C)CC2)cc1C (centres undefined)	6.7	6749	-4.7	-0.2
CCOC(=O)C1=C(CN2c3ccccc3CC2C)NC(=O)NC1c1ccccc1 (centres undefined)	15.9	2062	54.5*	43.9*
CN(c1ccccc1)c1nc2ccsc2c(=O)s1	2.5	21828*	1.9	-0.7
SMILES	BoNT-F LC inh	Bead autofluor	BoNT A protease	Anthrax LF prot
CCn1c(-c2cccnc2Cl)nc2ccccc21	-1.0	23168*	1.2	-0.3
Cc1ccc(S(=O)(=O)N(CC(=O)Nc2cccc([N+](=O)[O-])c2)C(=O)N2CCN(C)CC2)cc1	-76.0	16418*	-45.1	-12.9
CCCCOC(=O)Nc1ccc(C(=O)OCCC)cc1	2.2	22577*	1.7	-5.5
COc1ccc(C(=O)NCc2nnc(SCC(=O)N3CCCC3)o2)cc1	4.5	5163	0.9	1.6
CC(=O)N/N=C(\C)C1COc2ccccc2O1 (centres undefined)	-22.9	3134	-2.9	-11.0
NNC(=O)c1oc2nc(-c3ccccc3)cc(-c3ccccc3)c2c1N	29.1	16851*	-3.1	-7.3
CCOC(=O)C1=C(Cc2ccc(Cl)cc2)C(=O)c2ccccc2C1=O	-9.9	23250*	2.9	-9.0
CCc1nc(SCc2ccc(F)cc2)[nH]c(=O)c1C#N	-5.4	4524	-0.4	-2.8
CC(C)c1nnc(NC(=O)CCC(=O)Nc2ccc3cn[nH]c3c2)s1	?	3604	?	-20.2
CC(NC(=O)COC(=O)c1cn(-c2ccccc2)nc1-c1cccs1)c1ccccc1 (centres undefined)	5.1	18189*	6.6	-10.4
COC(=O)C1=C(C)C(c2cccs2)NC(=O)N1C (centres undefined)	-0.3	16502*	?	-3.4
COc1cccc(-c2cc(C(=O)N3CCN(c4ncccn4)CC3)c3ccccc3n2)c1	-1.2	3136	0.1	1.5
CSCC[C@H](NC(=O)OC(C)(C)C)c1nnc(SCC=C(C)C)o1	-10.2	25549*	-7.0	-5.9
Cc1csc(NC(=O)C2C3C=CC(C3)C2C(=O)O)n1 (centres undefined)	8.0	21611*	?	1.0
O=C(O)C1CCCCC1C(=O)NCCCn1ccnc1 (centres undefined)	0.0	11201	-0.1	-2.8
COC(=O)c1ccc(NC(=S)N2CCN(Cc3cccc(C)c3)CC2)cc1	5.1	21917*	2.6	3.6
COc1cc(NC(=O)NS(=O)(=O)c2ccc(C)cc2)cc(OC)c1	-7.1	20395*	?	-6.4
COc1cc(NC(=O)N[C@@H](Cc2c[nH]c3ccccc23)C(=O)O)c(C(=O)O)cc1OC	?	3871	0.6	-2.8
CCOc1ccc(S(=O)(=O)NNS(=O)(=O)c2ccc(C)cc2C)cc1	1.0	3560	0.4	2.2
Cc1ccc(NC(=O)N2CCCC2C(=O)NCCC2=CCCCC2)cc1 (centres undefined)	5.7	18611*	?	-9.5
CCOC(=O)Cc1csc(NC(=O)C2C3C=CC(C3)C2C(=O)O)n1 (centres undefined)	-3.6	3313	1.7	-5.5
O=C1c2ccccc2C(=O)N1CCc1nc(-c2cccnc2)no1	-7.0	4529	1.0	-2.8
S=C(Nc1ccc2c(c1)OCO2)NC1CCN(Cc2ccccc2)CC1	-2.8	20636*	-0.2	-0.5
Cc1ccccc1-c1nc2sc(C)c(C)c2c(=O)o1	?	4063	1.1	17.5
O=C(CSc1ccc2nnc(-c3cccc(F)c3)n2n1)NCC1CCCO1 (centres undefined)	3.4	22186*	2.5	-7.2
SMILES	BoNT-F LC inh	Bead autofluor	BoNT A protease	Anthrax LF prot
CC1=C(C(=O)N(C)C)C(c2ccc(C)s2)NC(=S)N1 (centres undefined)	-8.4	4537	-1.6	-5.6
CC(=O)C1CCC2C3CC=C4CC(SC(=N)N)CCC4(C)C3CCC12C (centres undefined)	-17.8	2874	-0.2	-7.0
COc1cccc(-c2nnn(CC(=O)NC3CCCC3)n2)c1OC	0.2	16511*	-1.2	-5.0
CC1Sc2ccc(S(=O)(=O)CCC(=O)NCc3ccc(Cl)cc3)cc2NC1=O (centres undefined)	-1.5	5680	1.9	2.9
CS(=O)(=O)c1nc2ccccc2n1Cc1ccccc1	0.5	23807*	-0.6	0.6
Cc1cc2ncn(/N=C/c3ccc([N+](=O)[O-])s3)c2cc1C	20.6	2076	43.5*	14.7
CCc1ccc(CNC(=O)C2CCCN(c3nnc(C)c4c(C)n(-c5ccccc5)nc34)C2)cc1 (centres undefined)	29.8	20786*	0.2	4.0
